High-throughput results as filed in PubChem BioAssay.
Pf gamet viab = inhibitors of late stage P. falciparum gametocyte viability; 150,000 compounds, 0.065% hits; inhibition, % at 10.9 µM; P. falciparum stage V gametocytes, ATP luminescence, 24 h;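 active = inhibition above the mean plus 3 SD of compounds within the control limits, set per campaign, cut at about 38% in these data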;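 also: 0% = DMSO wells and 100% = medium only without gametocytes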
S1P4 antag = antagonists of human S1P4 receptor. inhibition, % at 4.98 µM. S1P4-expressing cells, antagonist mode, reporter read-out. AID 1510. 220,000 compounds, 0.26% hits; in the data active = inhibition above about 29%;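 also: 0% = wells stimulated with agonist and 100% = vehicle wells without agonist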
S1P4 agonist = agonists of human S1P4 receptor | 220,000 compounds, 0.35% hits | activation, % at 4.98 µM | AID 1509 | O95977 | S1P4-expressing cell line, agonist reporter assay; in the data active = activation above about 11%;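 also: 0% = DMSO vehicle and 100% = reference agonist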
Hsp70 act = switches on Hsp70 transcription; 200,000 compounds, 0.04% hits; activation, % at 10 µM; HeLa Hsp70 promoter luciferase reporter, luminescence; scaled: vehicle 0, proteasome-inhibitor control 100%; AID 1203;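 active = activation above the mean across all tested compounds plus 3 SD, cutoff set per campaign, cut at about 5.5% in these data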;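 also: 100% = MG132 at 30 µM as the positive control and 0% = DMSO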
S1P3 antagonist = S1P3 (human) receptor antagonism; CHO S1P3 NFAT-BLA reporter, FRET fluorescence, antagonist mode; Q99500; 170,000 compounds, 0.27% hits; inhibition, % at 4.98 µM;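 active = inhibition above the plate cutoff, the mean inhibition of test wells on that plate plus 3 SD, cut at about 28% in these data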;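 also: cells challenged with S1P at its EC80 of 0.8 µM; blue over green emission ratio from cleaved BLA substrate after 4 h stimulation; 0% = S1P-stimulated wells and 100% = unstimulated DMSO-only wells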
Target sequence (Q99500 whole entry, looked up): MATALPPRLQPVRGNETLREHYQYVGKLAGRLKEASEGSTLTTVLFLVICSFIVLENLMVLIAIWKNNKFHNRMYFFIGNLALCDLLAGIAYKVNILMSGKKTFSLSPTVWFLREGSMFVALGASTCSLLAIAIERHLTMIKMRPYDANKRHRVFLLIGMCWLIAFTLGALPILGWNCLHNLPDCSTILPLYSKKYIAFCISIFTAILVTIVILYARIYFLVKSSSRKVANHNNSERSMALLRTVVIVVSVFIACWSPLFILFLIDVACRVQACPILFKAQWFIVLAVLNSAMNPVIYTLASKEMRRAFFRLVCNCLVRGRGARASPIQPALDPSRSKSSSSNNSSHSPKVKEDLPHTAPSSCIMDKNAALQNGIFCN
S1P4 agonist cf = confirmation of human S1P4 receptor agonists. AID 1523. S1P4 agonist cell-based reporter assay. shares compounds with S1P4 agonist. 740 compounds, 7% hits. activation, % at 4.98 µM; in the data active = activation above about 12%;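 also: 0% = vehicle and 100% = full reference agonist response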
S1P1 ag = activates human S1P1, counter-screen for S1P4 agonists; shares compounds with S1P4 agonist; activation, % at 4.98 µM; S1P1 agonist cell-based assay, activation; 740 compounds, 4% hits; AID 1563; in the data active = activation above about 21%;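 also: 0% = vehicle wells and 100% = reference agonist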
An asterisk follows results filed as active; x = not tested or not shown. This is a sample that favours compounds with a hit; in the whole collection about 0.83% have one here.

SMILES	Pf gamet viab	S1P4 antag	S1P4 agonist	Hsp70 act	S1P3 antagonist	S1P4 agonist cf	S1P1 ag
Cc1ccc(C2Nc3ccccc3-c3nc4ccccc4n32)o1 (configuration not stated)	x	-11	12*	0	x	-2	2
COc1cc(C(F)(F)F)c(C(=O)N(C)Cc2ccc(Cl)c(Cl)c2)cn1	-6	2	15*	x	0	-2	-1
COCCCNC(=O)c1ccc(Cn2c(=O)c3ccccc3n(Cc3ccccc3C#N)c2=O)cc1	0	-88	58*	-1	x	-2	-4
CC1=Nc2ccccc2/C1=C/c1c(N)n2c(S(=O)(=O)CC(C)C)nsc2nc1=O	x	-4	20*	0	-8	-2	-2
COc1cc(/C=N/Nc2nc(C)cc(C)n2)cc(OC)c1OC	-5	x	x	x	x	x	x
Cc1ccc(/C=N/NC(=O)c2cccnc2)s1	13	-1	13*	x	10	-1	0
Cc1cc(C(=O)N/N=C/c2cc([N+](=O)[O-])ccc2O)c2ccccc2n1	15	-10	22*	0	-7	-2	-1
Cc1ccc(Nc2c(-c3ccc(C)o3)nc3ncccn23)cc1	-7	2	11*	x	0	-1	2
COc1ccc(OC)c2c1C(=O)c1ccccc1C2=O	x	12	-3	0	x	x	x
CN(Cc1ccccc1)c1nnc(N)s1	x	-10	13*	0	-2	-1	-8
Cc1ccc2nc(-c3ccc(NS(=O)(=O)c4ccc(F)c(F)c4)cc3)sc2c1	-6	-1	30*	0	3	1	-3
O=[N+]([O-])c1ccc(CNCc2cc(Cl)ccc2O)cc1	11	x	x	x	x	x	x
O=C(CN1CCCCCC1)NCC1CCCO1 (configuration not stated)	x	7	-1	-1	-26	x	x
C=C(C(=O)Oc1c(C(C)(C)C)cccc1C(C)(C)C)c1ccccc1	-10	x	x	x	x	x	x
O=C(COC(=O)CCSc1ccccc1)Nc1ccc(F)cc1Cl	4	-13	31*	0	-8	-2	-1
O=C(CSc1nnc(CNC(=O)c2cccs2)o1)Nc1ccccc1	x	-6	12*	0	-16	0	-5
CCC/C=N/Nc1nc2ccccc2s1	x	5	64*	0	-11	-1	-1
COc1cccc(/C=N/Nc2nnc(C)n2N)c1OCc1ccccc1Cl	7	-14	1	0	-3	x	x
CCC(=O)N/C(N)=N/c1nc(C)c2cc(C)c(C)cc2n1	-23	-8	12*	x	1	-1	-6
Cc1csc(NC(=O)CCc2c(C)nc3cc(-c4ccc(Cl)cc4)nn3c2C)n1	x	2	196*	0	-21	0	1
Cc1nc(-c2ccc(S(=O)(=O)Oc3ccc(Cl)cc3Cl)s2)cs1	3	8	-1	x	4	x	x
CCc1ccc(/C=C2\Oc3ccc(C(=O)OC)cc3C2=O)cc1	2	-19	2	0	11	x	x
Cc1ccc2cc(CCNC(=O)Cc3cccs3)c(=O)[nH]c2c1	x	13	1	0	-15	x	x
COc1ccc(OC)c(/C=N/NC(=O)Cc2nc3ccccc3[nH]2)c1	x	-27	12*	0	3	-2	-8
O=C(O)c1ccc(Br)cn1	0	2	27*	0	-28	-2	2
SMILES	Pf gamet viab	S1P4 antag	S1P4 agonist	Hsp70 act	S1P3 antagonist	S1P4 agonist cf	S1P1 ag
O=c1[nH][nH]c2nc(C(F)(F)F)cc(C(F)(F)F)c12	-8	-11	67*	0	2	0	-3
Cc1cc(C)nc(/N=C(\N)Nc2cccc([N+](=O)[O-])c2)n1	25	-11	12*	0	-5	-1	-1
Cc1cccc(Cn2ncc(Cl)c(Cl)c2=O)c1	x	8	-1	0	x	x	x
O=C(O/N=C1\CCS(=O)(=O)c2sccc21)c1c(F)cccc1F	14	-11	33*	0	-24	-1	-4
COc1ccc(CCNC(=O)c2ccco2)cc1OC	10	2	-2	0	-20	x	x
COc1cccc(NC(=O)CN(c2cccc(OC)c2)S(C)(=O)=O)c1	-1	9	0	0	-6	x	x
CN(Cc1ccc2nonc2c1)Cc1nc(CC2CC2)no1	16	11	-1	0	-2	x	x
COc1cccc(NC(=O)CN(c2cccc(C(F)(F)F)c2)S(C)(=O)=O)c1	x	-5	12*	0	2	-1	-2
COCCCn1c(=N)c(C(=O)NCC2CCCO2)cc2c(=O)n3ccccc3nc21 (configuration not stated)	x	-15	12*	0	-7	3	2
CCCOC(=O)c1ccc(NC(=O)Cc2cccs2)cc1	3	x	x	x	x	x	x
O=C(NNc1ccccc1)/C(=C\c1cccnc1)NC(=O)c1ccccc1	-28	5	-1	x	-9	x	x
Cc1ccc(C(N)=S)c(C)c1	x	4	17*	0	-7	-2	1
O=C(Nc1ccccc1-c1ccccc1)C1CCCCC1	14	4	12*	0	-11	-2	-3
Cc1cc(C(=O)CN2C(=O)C(=O)N(Cc3ccccc3)C2=O)c(C)n1-c1ccccc1F	-20	-23	13*	0	-24	-1	-5
O=c1[nH][nH]c(=S)n1-c1ccccc1C(F)(F)F	x	-4	-1	x	-14	x	x
Cc1cccc2sc(NNC(=O)C3COc4ccccc4O3)nc12 (configuration not stated)	x	3	1	0	-2	x	x
CCOc1ccccc1OCCCCCc1c(C)n[nH]c1C	5	0	11*	0	-3	11*	3
Cc1cc(C)c2c(=O)[nH]c(SCC(=O)NCCc3ccccc3)nc2n1	x	-28	12*	-1	x	-2	-2
C=CCN1C(=O)CS/C1=N\S(=O)(=O)c1ccc(Cl)cc1	0	-4	11*	0	0	-2	-3
Cc1cc(C(=O)COC(=O)CCc2nc3ccccc3c(=O)[nH]2)c(C)n1CC1CCCO1 (configuration not stated)	x	-6	1	x	-4	x	x
COc1cc(C(=O)Nc2ccc(Nc3ccccc3)cc2)cc(OC)c1OC	-59	x	x	x	x	x	x
S=C(NCc1ccc(Cl)cc1)NN1CCOCC1	-13	-3	-1	0	-26	x	x
Cc1cc(C)c(S(=O)(=O)NCCc2ccccc2)c(C)c1	-35	-9	21*	0	6	-1	-7
